outcome, inhibition and activation data for 15 compounds are collected here from PubChem BioAssay.

For assay [1], the system named is TRPC4 beta (transient receptor potential cation channel C4), mouse. Nature of the assay: TRPC4 cation channel opening, retest – cell-based, Fluo4 calcium, HEK293 TRPC4beta/mu-opioid, duplicates, 10 µM, confirmation (AID 2426;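 active = fluorescence ratio normalized to control raised more than 50% in primary screen plus both repeat runs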;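 as to activation: percent rise of integrated ratio over buffer wells lacking compound which define 0%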). The note with it: Fluo4 calcium fluorescence, at 10 µM; active compounds read high.
Assay [2] concerns transient receptor potential cation channel C4 beta (TRPC4), mouse. Put plainly: TRPC4 cation channel opening, second retest – cell-based, second round, Fluo4, HEK293 TRPC4beta/mu-opioid, 1 µM, confirmation (AID 2461;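 active = primary screen active and over 50% activation in each of two duplicate runs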). The settings on record: Fluo4 calcium fluorescence, at 1 µM; active compounds read high.
The test system of assay [3] is TRPC4 (transient receptor potential cation channel C4 beta), mouse. Put plainly: potentiation of DAMGO EC20 TRPC4 response – cell-based, second round, Fluo-4, HEK293 TRPC4beta/mu-opioid, 1 µM, confirmation (AID 2554;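 active = primary screen hit whose fluorescence ratio, in both repeats, exceeds the weak agonist control mean by 3 SD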). The note with it: DAMGO EC20, Fluo-4 calcium flux, at 1 µM; active compounds read high.
For assay [4], the system named is TRPC4 beta (transient receptor potential cation channel C4), mouse. Nature of the assay: potentiation of DAMGO EC20 TRPC4 response – cell-based, Fluo-4, HEK293 TRPC4beta/mu-opioid, confirmation (AID 2555;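 active = primary screen hit whose calcium fluorescence ratio, in both repeats, exceeds the weak agonist control mean by 3 SD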). The settings on record: DAMGO EC20, Fluo-4 calcium flux, at 10 µM; active compounds read high.
Assay [5] concerns the target Short transient receptor potential channel 4 (Mus musculus) (UniProt Q9QUQ5). Put plainly: blockers of DAMGO-evoked TRPC4 calcium flux – cell-based, Fluo4, HEK293 TRPC4beta/mu-opioid, confirmation (AID 2636). The note with it: at 10 µM; active compounds read high.
The target is the same in assay [6]. Put plainly: blockers of DAMGO-evoked TRPC4 calcium flux – cell-based, second round, Fluo4, HEK293 TRPC4beta/mu-opioid, 1 µM, confirmation (AID 2637;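 active = calcium signal ratio cut to more than 3 SD under the fully stimulated control mean yet still positive, in both repeats and the primary screen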;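 as to inhibition: percent of integrated ratio relative to wells lacking test compound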). The note with it: at 1 µM; active compounds read high.
The target is the same in assay [7]. Nature of the assay: calcium entry via TRPC4 opening agents – cell-based, HEK293 TRPC4/mu-opioid, Fluo-4 calcium, dose response (AID 434937;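 active = primary screen activator hit with a dose response curve and TRPC4 channel activation at any tested dose; inactive = no activation, no dose response, or not a primary hit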).
Assay [8] shares this target. Nature of the assay: potentiation of DAMGO-evoked TRPC4 calcium signal – cell-based, HEK293 TRPC4/mu-opioid, Fluo-4 calcium, EC20 DAMGO, dose response (AID 434941;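 active = earlier screen potentiator hit that boosts the TRPC4 ion channel at some dose, with a dose response; inactive = no potentiation, no dose response, or not a prior hit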;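 also: calcium entry triggered by an EC20 dose of DAMGO at the co-expressed mu-opioid receptor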).
The target in assay [9] is Short transient receptor potential channel 6 (Mus musculus) (UniProt Q61143). Nature of the assay: TRPC6 blockade by TRPC4 inhibitor hits – cell-based, HEK293, membrane potential dye, duplicate, selectivity assay for TRPC4 inhibitor project, confirmation (AID 434948;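 active = active in primary screen and both duplicates, each dropping signal beyond three positive-control SD with fluorescence still positive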). The settings on record: HEK293 TRPC6, membrane potential dye fluorescence, at 10 µM, stimulated with maximal-effect acetylcholine; active compounds read high.

Assay [10] shares this target. Nature of the assay: TRPC6 opening by TRPC4 activator hits – cell-based, HEK293, membrane potential dye, duplicate, selectivity assay for TRPC4 activator project, confirmation (AID 434950;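 active = membrane potential signal rise above negative control mean plus 3 SD in both duplicates, also active in the earlier TRPC4 screen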). The note with it: HEK293 TRPC6, membrane potential fluorescence, at 10 µM; activation: active compounds read high; outcome: activation.
For assay [11] the target is unchanged. Put plainly: positive modulators of mouse TRPC6 channel – HEK293 cells, membrane potential dye, duplicate, selectivity assay for TRPC4 potentiator project, confirmation (AID 434952;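 active = compound raising the membrane signal above positive-control mean plus 3 SD in both repeats, and a primary screen hit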). The note with it: HEK293 TRPC6, membrane potential dye fluorescence, at 10 µM, maximal acetylcholine added after compound; active compounds read high.
The target in assay [12] is Short transient receptor potential channel 4 (Mus musculus) (UniProt Q9QUQ5). Put plainly: calcium flux activators in TRPC4/5HT1a cells, counter-screen for TRPC4 activator project, cell-based, second counter screen, HEK293 TRPC4/5HT1a, Fluo-4 (AID 434977;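 active = calcium signal rise above buffer-control mean plus 5 SD in both duplicates, and also a hit in the primary screen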;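 as to activation: plate controls were assay buffer for no effect and maximal serotonin response for full effect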). The note with it: Fluo-4 calcium flux, at 10 µM; active compounds read high.
Assay [13] is described as follows: serotonin-gated TRPC4 signal block – cell-based, second counter screen, HEK293 TRPC4/5HT1a, Fluo-4, counter-screen for TRPC4 inhibitor project, confirmation (AID 434978;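 active = primary screen active whose calcium signal fell more than 3 SD beyond the full-serotonin control mean in both duplicate plates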;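 as to outcome: serotonin given first at submaximal then at maximal dose after compound preincubation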). The settings on record: Fluo-4 calcium flux, at 10 µM, serotonin added to trigger calcium flux; active compounds read high.
The subject of assay [14] is TRPC4 (mouse), co-expressed with 5HT1a in HEK293. Put plainly: enhancement of serotonin-evoked TRPC4 response – cell-based, second counter screen, HEK293 TRPC4/5HT1a, Fluo-4, counter-screen for TRPC4 potentiator project, confirmation (AID 434979;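 active = signal rise over 3 SD above mean of control wells given weak agonist, in both repeats and first screen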). The note with it: Fluo-4 calcium flux, at 10 µM, serotonin added at its EC20 dose; active compounds read high.
Assay [15] in a line: nonspecific calcium rise without TRPC4 – cell-based, HEK293 mu-opioid receptor line, counter-screen for TRPC4 activator project, confirmation (AID 449723;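 active = hit in primary screen, with calcium signal over 5 SD above buffer well mean in both duplicates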;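 also: counter screen cells carry the mu-opioid receptor alone and lack TRPC4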). The settings on record: HEK293 mu-opioid cells, Fluo-4 calcium fluorescence, at 10 µM; active compounds read high.
Assay [16] in a line: nonspecific potentiation of DAMGO calcium response – cell-based, HEK293 mu-opioid receptor line, counter-screen for TRPC4 allosteric potentiator project, confirmation (AID 449724;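 active = calcium signal rise more than 3 SD above the low-dose agonist control mean, in both duplicate plates and the primary screen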;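 also: HEK293 cells carrying mu-opioid receptor only with no TRPC4 channel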). The note with it: HEK293 mu-opioid receptor cells, Fluo-4 calcium flux, at 10 µM, compound added before EC20 DAMGO stimulus; active compounds read high.

For part of these data: Measured potencies and affinities stand elsewhere. Calls of active or inactive are those of the source.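 The calls were made as follows, unless noted: active = calcium signal cut by more than 3 SD below the full-agonist control yet still positive, in both repeats and the earlier primary screen; inactive = the rest.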

Sequence of Short transient receptor potential channel 6 (Mus musculus) (Q61143 whole entry, looked up): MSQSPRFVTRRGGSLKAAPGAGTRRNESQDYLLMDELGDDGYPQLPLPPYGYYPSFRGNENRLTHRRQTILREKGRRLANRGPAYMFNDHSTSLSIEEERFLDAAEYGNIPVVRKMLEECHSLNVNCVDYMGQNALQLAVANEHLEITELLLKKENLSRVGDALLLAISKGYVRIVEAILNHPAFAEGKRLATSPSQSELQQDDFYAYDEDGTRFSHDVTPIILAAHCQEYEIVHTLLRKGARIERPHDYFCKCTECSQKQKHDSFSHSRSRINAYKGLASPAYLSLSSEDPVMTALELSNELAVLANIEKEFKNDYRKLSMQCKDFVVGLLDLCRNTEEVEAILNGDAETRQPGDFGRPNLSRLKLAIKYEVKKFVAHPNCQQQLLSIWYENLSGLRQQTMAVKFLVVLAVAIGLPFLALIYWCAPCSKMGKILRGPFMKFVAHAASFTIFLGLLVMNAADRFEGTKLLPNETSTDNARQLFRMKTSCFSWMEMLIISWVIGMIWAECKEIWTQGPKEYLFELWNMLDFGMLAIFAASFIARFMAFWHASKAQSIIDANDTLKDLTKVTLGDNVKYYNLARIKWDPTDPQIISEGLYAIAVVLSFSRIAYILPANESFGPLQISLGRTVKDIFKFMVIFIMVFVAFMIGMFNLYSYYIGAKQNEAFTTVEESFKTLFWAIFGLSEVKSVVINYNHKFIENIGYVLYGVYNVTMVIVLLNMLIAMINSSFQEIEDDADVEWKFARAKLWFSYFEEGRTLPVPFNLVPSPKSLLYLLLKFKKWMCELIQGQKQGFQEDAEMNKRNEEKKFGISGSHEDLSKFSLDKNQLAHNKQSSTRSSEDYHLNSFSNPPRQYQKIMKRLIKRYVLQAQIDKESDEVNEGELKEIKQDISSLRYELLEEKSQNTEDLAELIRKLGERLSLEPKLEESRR
Sequence of Short transient receptor potential channel 4 (Mus musculus) (Q9QUQ5 whole entry, looked up): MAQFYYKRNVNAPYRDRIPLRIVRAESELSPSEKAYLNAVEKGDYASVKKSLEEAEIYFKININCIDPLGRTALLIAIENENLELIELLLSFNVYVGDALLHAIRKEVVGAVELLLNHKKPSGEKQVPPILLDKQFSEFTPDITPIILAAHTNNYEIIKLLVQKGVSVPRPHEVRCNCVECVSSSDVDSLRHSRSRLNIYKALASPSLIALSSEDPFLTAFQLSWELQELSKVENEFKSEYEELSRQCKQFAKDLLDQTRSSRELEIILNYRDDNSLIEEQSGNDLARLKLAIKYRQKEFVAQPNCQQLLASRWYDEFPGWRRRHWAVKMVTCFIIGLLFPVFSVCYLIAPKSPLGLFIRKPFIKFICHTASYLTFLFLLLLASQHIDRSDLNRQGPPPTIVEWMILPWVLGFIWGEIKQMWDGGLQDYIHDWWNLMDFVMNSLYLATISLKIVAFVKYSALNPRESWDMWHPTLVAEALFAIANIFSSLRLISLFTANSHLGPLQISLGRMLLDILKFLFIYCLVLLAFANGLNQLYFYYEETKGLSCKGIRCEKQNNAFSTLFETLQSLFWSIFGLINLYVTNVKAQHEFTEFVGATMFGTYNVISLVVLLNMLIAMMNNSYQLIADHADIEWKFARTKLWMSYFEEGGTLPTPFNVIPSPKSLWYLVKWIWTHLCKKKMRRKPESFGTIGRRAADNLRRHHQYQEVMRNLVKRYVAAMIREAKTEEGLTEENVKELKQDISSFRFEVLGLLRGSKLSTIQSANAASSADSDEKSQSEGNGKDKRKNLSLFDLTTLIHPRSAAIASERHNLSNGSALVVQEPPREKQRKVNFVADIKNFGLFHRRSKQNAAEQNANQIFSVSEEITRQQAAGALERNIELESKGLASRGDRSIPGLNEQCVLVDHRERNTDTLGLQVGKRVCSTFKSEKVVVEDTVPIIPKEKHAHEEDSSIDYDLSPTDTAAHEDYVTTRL

Regarding `COCCNc1c2c(nc3ccccc13)CCC2`, the result in assay [1], in assay [2], in [3], in assay [4], in assay [7] and in assay [8] was inactive. Further, the compound was called inactive in [10], in assay [11], in [12], in [14], in assay [15] and in assay [16]. In addition, the inhibition in assay [5] is 100% (active); in assay [6], 57% (active); in assay [9], 37.5% (active); in [13] it was 11.8% (active).
As to `CC(=O)Nc1ccc(S(=O)(=O)NC2=C(N3CCN(Cc4ccccc4)CC3)C(=O)c3ccccc3C2=O)cc1`, the result in assay [1], in [2], in assay [3], in assay [4], in assay [7] and in assay [8] was inactive. For the same compound, the call in assay [10], in assay [11], in assay [12], in [13], in assay [14] and in assay [15] was inactive. In addition, the outcome in assay [16] was inactive. The inhibition in assay [5] is 72% (active); in [6], 40% (active); in assay [9], 30% (active).
`O=[N+]([O-])c1ccc(O)c(C2=NNC(c3ccccc3F)C2)c1` (stereo not given): the activation is 87% (active) in assay [1], 8.52% (active) in assay [12] and 20.8% (active) in assay [15]. Further, the outcome in assay [2], in assay [3], in assay [4], in assay [6], in assay [7] and in assay [8] was inactive. The result in assay [10], in assay [11], in [13], in assay [14] and in [16] was inactive. Besides, the inhibition in [5] was 55% (active); in [9] it was 50% (active).
For `CCn1c(=O)n(CCOC)c(=O)c2c3c(sc21)CCCC3`, the result in [1], in assay [2], in assay [3], in assay [4], in assay [7] and in [8] was inactive. Besides, the result in [9], in [10], in assay [11], in [12], in assay [14] and in assay [15] was inactive. Besides, the result in assay [16] was inactive. Further, the values for the inhibition in assay [5], in [6] and in [13] were 91% (active), 58% (active) and 16.2% (active), respectively.
For `Cn1nnnc1SCCNCc1ccccc1OCc1ccc(Cl)cc1`, the result in assay [1], in assay [2], in [3], in assay [4], in assay [7] and in assay [8] was inactive. For the same compound, the result in assay [9], in [10], in assay [11], in assay [12], in assay [14] and in assay [15] was inactive. For the same compound, the result in assay [16] was inactive. The inhibition in [5] is 88% (active); in assay [6], 45% (active); in assay [13], 23.5% (active).
Consider `O=c1c2ccccc2[nH]c(=S)n1CCN1CCN(Cc2ccccc2)CC1`, for which the result in assay [1], in assay [2], in assay [3], in assay [4], in [7] and in assay [8] was inactive. Besides, the call in assay [9], in [10], in [11], in assay [12], in assay [13] and in assay [14] was inactive. In addition, the result in assay [15] and in assay [16] was inactive. The inhibition in [5] was 75% (active); in [6], 44% (active).
As for `CCCCNCc1cc(Cl)c(OCCC)c(OCC)c1`, the outcome in assay [1], in [2], in [3], in [4], in [6] and in [7] was inactive. Besides, the result in [8], in assay [9], in assay [10], in [11], in assay [12] and in [13] was inactive. The result in [14], in assay [15] and in [16] was inactive. The inhibition in [5] was 86% (active).
For the compound `CCOc1cc(CNCc2cccs2)ccc1OCC(=O)NC(C)(C)C`, the result in assay [1], in [2], in [3], in [4], in assay [7] and in [8] was inactive. For the same compound, the compound was classed as inactive in assay [9], in [10], in assay [11], in assay [12], in assay [13] and in assay [14]. In addition, the outcome in assay [15] and in assay [16] was inactive. The inhibition in [5] is 98% (active); in assay [6] it was 49% (active).
Regarding `Cc1cc(C)nc(/N=C(\N)N(Cc2ccccc2)Cc2ccccc2)n1`, the outcome in assay [1], in assay [2], in [3], in assay [4], in assay [6] and in assay [7] was inactive. In addition, the result in assay [8], in [10], in [11], in assay [12], in assay [14] and in assay [15] was inactive. Besides, the outcome in [16] was inactive. Moreover, the inhibition in [5] is 97% (active); in assay [9], 30.5% (active); in [13] it was 41.7% (active).
On to `CC[n+]1c(/C=C/Nc2ccccc2)oc2ccc(OC)cc21`, for which the result in assay [1], in assay [2], in [3], in [4], in assay [6] and in assay [7] was inactive. For the same compound, the result in [8], in [10], in assay [11], in assay [12], in assay [14] and in assay [15] was inactive. The outcome in [16] was inactive. In addition, the inhibition was 92% (active) in [5], 46.5% (active) in [9] and 34% (active) in assay [13].
Turning to `CCCCC(CC)C(=O)Nc1ncc([N+](=O)[O-])s1` (stereo not given), the result in assay [1], in assay [2], in [3], in assay [4], in assay [6] and in assay [7] was inactive. Further, the outcome in [8], in [10], in [11], in [12], in assay [14] and in assay [15] was inactive. In assay [16], the result was inactive. Also, the figures for the inhibition in assay [5], in assay [9] and in assay [13] were 81% (active), 33.5% (active) and 27.7% (active), respectively.
Take `COC(=O)CSc1nnc2n(-c3ccc(OC)cc3)c(=O)c3c4c(sc3n12)CCCCC4`: the outcome in assay [1], in assay [2], in assay [3], in [4], in assay [6] and in [7] was inactive. In addition, the result in assay [8], in assay [9], in assay [10], in [11], in assay [12] and in assay [14] was inactive. The result in [15] and in assay [16] was inactive. The values for the inhibition in assay [5] and in [13] were 95% (active) and 23% (active), respectively.
Consider `O=C(Nc1ccccc1)N1CCN2C(=O)c3ccccc3C12c1ccccc1` (stereo not given), for which the result in assay [1], in assay [2], in [3], in assay [4], in assay [7] and in assay [8] was inactive. For the same compound, the call in assay [9], in [10], in [11], in [12], in [13] and in [14] was inactive. Also, the outcome in assay [15] and in assay [16] was inactive. Also, the results for the inhibition in assay [5] and in [6] were 85% (active) and 62% (active), respectively.
On to `Cc1cc(C)nc(NC(N)=NC2CCCCC2)n1`, for which the result in assay [1], in assay [2], in [3], in assay [4], in assay [7] and in [8] was inactive. Further, the call in [9], in assay [10], in [11], in assay [12], in [14] and in assay [15] was inactive. Also, the outcome in assay [16] was inactive. The values for the inhibition in assay [5], in [6] and in [13] were 92% (active), 43% (active) and 21.9% (active), respectively.
Turning to `CCOC(=O)C1CCN(CC(O)COc2ccc(C(C)(C)C)cc2)CC1` (stereo not given), the outcome in assay [1], in [2], in [3], in [4], in assay [5] and in assay [6] was inactive. The outcome in assay [7], in [8], in [9], in assay [10], in assay [11] and in assay [12] was inactive. Besides, the outcome in assay [14], in assay [15] and in [16] was inactive. Also, in [13], the inhibition is 41.5% (active).
